USP1-UAF1 inh: blocks the human USP1/UAF1 deubiquitinase complex | recombinant USP1/UAF1, Ub-Rhodamine cleavage fluorescence | Potency, µM (series often up to 57.1 µM), actives largely listed as inhibitors | actives 0.23% (n = 390,000); active = well fitted inhibition curve with a large enough effect; inconclusive = small, poorly fitted or top-dose-only effect; inactive = no such curve, though single readings can be large or run the other way; note: nearly all actives have a fitted effect of over 60% in size
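1 nM enzyme complex + cpd, 15 min RT; start with Ub-Rho 150nM final; kinetic fluorescence ex 480/em 540, 6 reads q60 s. Buffer 50mM HEPES pH 7.8, 0.5mM EDTA, 0.1 mg/ml BSA, 1mM TCEP, 0.01% Tween-20.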
D1 ag: activates the human D1 dopamine receptor | HEK293 T-REx D1 cells, calcium flux, agonist mode | activation, % at 2 µM | actives 1% (n = 360,000) | P21728
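Tetracycline-induced HEK293 TREx D1 cells, force-coupled to calcium signalling, were dye-loaded with a no-wash calcium kit. Compound was pin-added after a 10 s baseline. Fluorescence was read kinetically at 1 cycle/s for 180 s, with calcium rises flagged as agonism.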
TRHR PAM: TRH receptor (human) allosteric enhancement; TRHR cells, fluo-8 calcium fluorescence, EC20 TRH enhancement; actives 0.66% (n = 360,000); P34981; AID 493056; enhancement, % at 2 µM; in the data active = enhancement above about 30%
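Enhancer read-out: after compound pinning and an initial kinetic agonist-mode read, an EC20 of TRH (10 nM final) was injected and fluo-8 calcium signal (Ex 480/Em 530) followed at 1 s/cycle for 100 cycles in TRHR-expressing cells.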
D1 antagonist: blocks dopamine activation of the human D1 receptor; actives 3.2% (n = 360,000); P21728; activity change, negative = inhibition, % at 10 µM; HEK293 TREx D1 cells, calcium flux, dopamine EC80; hits give low values; in the data active = activity change below about -30%
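Cells carrying a force-coupled, tetracycline-inducible human D1 receptor report calcium flux. Each well gets a 10 s baseline, compound with 180 s monitoring, then an EC80 dopamine stimulus with a second 180 s kinetic read.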
D1 potentiator: potentiators of human D1 dopamine receptor; actives 0.036% (n = 360,000); P21728; potentiation, % at 10 µM; HEK293 TREx D1 cells, calcium flux, dopamine EC20 potentiation; in the data active = potentiation above about 30%
TRHR agonist: activates the human TRH receptor; TRHR cells, calcium flux fluo-8, FDSS agonist mode; actives 0.18% (n = 360,000); P34981; AID 493084; activation, % at 2 µM
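Agonist-mode FDSS calcium read (Ex 480/Em 530, 1 s cycles) in 1536-well TRHR cells with fluo-8 dye, after 10-cycle baseline and 23 nL compound addition; TRH at EC20 (10 nM final) added afterwards for the enhancer phase.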
Hits are given with their value; n = inactive; u = inconclusive; x = not tested or not shown; ! = a repeat was not active. Sampled rows, rich in hits. Any-hit rate of the full collection: about 4.4%. Cut-off read from the data, not from the text of the source, unless noted: active = activation above about 30%; inactive = the rest.

SMILES	USP1-UAF1 inh	D1 ag	TRHR PAM	D1 antagonist	D1 potentiator	TRHR agonist
O=C(COc1ccc(Cl)cc1Cl)NCC(=O)N/N=C/c1c[nH]c2ccccc12	n	n	35	n	n	n
COc1ccc(-c2cc3nc(C4CCN(C(=O)OC(C)(C)C)CC4)c(C(=O)Nc4cc(Cl)cc(Cl)c4)cn3n2)cc1	n	n	n	n	n	n
O=C(Nc1ccccc1N1CCCC1)c1cc(Cl)ccc1Cl	n	n	n	n	n	n
Cc1cc2nn(-c3ccc(Cl)cc3)nc2cc1N	n	n	n	n	n	n
COc1ccc(OCC(=O)OCC(=O)N2C(C)CCCC2C)cc1 (centres undefined)	n	n	n	-36	x	n
CCN1C=C(Cc2ccccc2C)C2=C(C1)C(c1ccccc1C)C(C#N)=C(N)O2 (centres undefined)	n	n	n	n	n	n
Cc1ccc(-c2ccc(=O)n(CCC(=O)NCCc3ccccc3)n2)cc1	n	n	n	n	n	n
Cc1ccc(CNC(=O)c2ccc(-n3c(C)cc4c3CCCC4)cc2)cc1	n	n	31	n	n	n
O=C(Nc1ccccc1N1CCCC1)c1ccccc1Cl	n	n	n	n	n	n
O=C(COC(=O)/C=C/c1ccc(OC(F)F)cc1)NCc1cccs1	n	36.5	n	n	n	n
Cc1ccc(COC(=O)c2cc(S(=O)(=O)N3CCCCC3)ccc2N2CCOCC2)cc1	n	n	n	n	n	n
C=CCSc1nnc(C)c(/C=C/Nc2ccc(Cl)cc2)n1	u	74	n	n	n	n
O=C(Nc1ccnn1C1CCN(Cc2ccccc2OCCO)CC1)c1cccc(F)c1	n	n	n	n	n	n
CCN(CC)CCNC(=O)c1ccc(NC(=O)c2cc(S(=O)(=O)N3CCCCC3)ccc2C)cc1	n	n	n	-37.1	n	n
O=C(CSc1nc2c(c(=O)[nH]1)CCC2)Nc1cc(C(F)(F)F)ccc1Cl	n	n	n	n	n	n
O=C(CN1C(=O)NC2(CCCCCC2)C1=O)c1ccc(F)cc1	n	n	n	-49	n	n
Cc1nn2c(=O)cc(COC(=O)c3ccc(NC(=O)c4ccc(C(C)(C)C)cc4)cc3)nc2s1	n	n	n	n	n	n
COc1ccc(NC(=O)CCCc2nnc3n(C)c(=O)c4sccc4n23)cc1	n	n	n	-31	n	n
C=CCn1c(SCc2cccc(C#N)c2)nnc1-c1ccccc1O	n	n	n	n	n	n
COc1ccc(-c2oc3cc(O)c(OC)c(O)c3c(=O)c2OC)cc1	n	n	n	-30	n	n
Cc1csc2nc(COc3ccc(NC(=O)c4ccccc4F)cc3)cc(=O)n12	n	n	n	n	n	n
Cc1cccc(N2CCN(C(=O)c3c(-c4ccccc4)noc3C)CC2)c1C	n	n	n	n	n	n
C/C(=N\NC(=O)C(=O)Nc1cccc(C(F)(F)F)c1)c1ccc(Cl)s1	n	n	n	-39	n	n
O=[N+]([O-])c1ccc(CSc2ccccn2)cc1	n	n	n	n	n	n
CCN(c1ccc(N=Cc2c(O)n(Cc3ccc(OC)cc3)c(=O)c3ccccc23)cc1)C(C)C	n	57.5	n	n	n	n
Cc1ccc2cc(C#N)c(N3CCCN(C(=O)C4CCCO4)CC3)nc2c1 (centres undefined)	n	n	n	-44	n	n
O=C(NCCSCc1ccc(Cl)cc1Cl)c1ccc(CN2CCOCC2)cc1	n	n	n	-31	n	n
CCOC(=O)C1=C(O)c2ccccc2C(=O)/C1=C\c1ccc(C)cc1	u	34	n	n	n	n
CC(=O)Nc1nonc1-c1nnc(SCC(=O)Nc2cc(C)cc(C)c2)n1C	n	n	n	n	n	n
O=C(COc1ccc(Cl)cc1)Nc1ccc(N2CCN(C(=O)c3ccco3)CC2)cc1	n	n	n	-31	n	n

Assay outcomes from PubChem BioAssay.
